PubChem BioAssay
Calls of active or inactive are those of the source.

Assays:
Albumin (Bos taurus) = Albumin (Bos taurus) (UniProt P02769); assay: compounds binding labelled BSA control protein – biochemical, small-molecule microarray, Alexa647 label, 635/667 nm fluorescence, artefact control for SMM control protein annotation, profiling panel (AID 1118); conditions: BSA-A647 binding, fluorescence 635 nm, higher = more signal;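 also: score merges 667 nm emission intensity and signal-to-noise per printed compound spot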
Sequence of Albumin (Bos taurus) (P02769 whole entry, looked up): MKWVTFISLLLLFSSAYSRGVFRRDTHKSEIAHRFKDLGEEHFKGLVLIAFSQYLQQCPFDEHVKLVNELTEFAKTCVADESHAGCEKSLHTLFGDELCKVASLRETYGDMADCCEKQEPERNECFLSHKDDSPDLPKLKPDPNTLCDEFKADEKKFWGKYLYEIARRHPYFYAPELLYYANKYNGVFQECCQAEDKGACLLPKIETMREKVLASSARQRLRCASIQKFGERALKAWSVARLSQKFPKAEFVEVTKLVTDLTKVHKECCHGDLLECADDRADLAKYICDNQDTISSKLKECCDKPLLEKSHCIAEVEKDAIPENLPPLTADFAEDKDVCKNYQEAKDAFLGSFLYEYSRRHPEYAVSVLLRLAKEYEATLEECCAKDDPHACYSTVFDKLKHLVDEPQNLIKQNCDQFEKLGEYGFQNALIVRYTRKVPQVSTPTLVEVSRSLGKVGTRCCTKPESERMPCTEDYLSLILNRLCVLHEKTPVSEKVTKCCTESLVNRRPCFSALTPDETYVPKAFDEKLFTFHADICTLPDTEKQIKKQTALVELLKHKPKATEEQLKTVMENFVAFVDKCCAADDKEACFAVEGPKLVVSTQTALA

[1] = probe aXIP binding to arrayed compounds – biochemical, NeuroSMM set, 635/667 nm fluorescence, primary screen (AID 1119); conditions: small-molecule microarray, higher = more signal, called active from +8 up or from −8 down;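 also: probe is the protein aXip251-270 applied at 1 µg/mL to compound-printed slides; binding of probe to printed compounds measured as 667 nm fluorescence plus signal to noise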
[2] = probe aNOTCH3 binding on compound microarray – biochemical, small-molecule microarray, 635/667 nm fluorescence, primary screen (AID 1120); conditions: higher = more signal;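 also: probe is a biotin-tagged antibody raised against NOTCH3 rather than NOTCH3 protein; score merges spot fluorescence near 667 nm with spot signal to noise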
[3] = probe aNOTCH2 binding on compound microarray – biochemical, small-molecule microarray, 635/667 nm fluorescence, primary screen (AID 1121); conditions: higher = more signal;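 also: score merges feature fluorescence read at 667 nm with its signal to noise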
[4] = target: Carbonic anhydrase 2 (Homo sapiens) (UniProt P00918); assay: compounds binding carbonic anhydrase 2 – biochemical, small-molecule microarray, Alexa647-labelled CAII, profiling panel (AID 1122); conditions: CAII-A647 binding fluorescence, higher = more signal
[5] = COS7 lysate on small-molecule microarray, probe aHis, 635 nm (AID 1123); conditions: COS7 cell lysate, fluorescence, higher = more signal;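 also: z-score combines 667nm fluorescence intensity with signal-to-noise per printed compound spot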
[6] = probe aLAP1 signal on lysate-treated microarray – cell lysate, small-molecule microarray, COS7 lysate, primary screen (AID 1124); conditions: probe aLAP1, fluorescence, higher = more signal;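 also: lysate comes from COS7 cells expressing LAP1 and is applied at 0.3 µg/mL; score merges spot fluorescence near 667 nm with signal-to-noise over triplicate slides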
Sam68 (KHDRBS1) = assay: compounds binding KHDRBS1 protein – biochemical, small-molecule microarray, 635 nm fluorescence, primary screen (AID 1125); conditions: higher = more signal;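 also: score merges 667 nm channel intensity with signal to noise over triplicate slides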
[7] = system: Chordin-like protein 2 (CHRDL2); assay: compounds binding chordin-like 2 – biochemical, small-molecule microarray, 635 nm fluorescence, primary screen (AID 1126); conditions: fluorescence 635 nm, higher = more signal;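 also: printed compound slides probed with Chrdl2 protein at 4 µg/mL for 1 h at 4 C; score merges 667 nm emission intensity with signal to noise over three replicate slides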
[8] = target: Concanavalin-A (Canavalia ensiformis) (UniProt P02866); assay: compounds binding concanavalin A lectin – biochemical, small-molecule microarray, Alexa647 label, 635 nm, artefact control for SMM control protein annotation, primary screen (AID 1127); conditions: ConA-A647 binding fluorescence, higher = more signal;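 also: z combines 667 nm emission intensity with signal-to-noise across three replicate slides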
Sequence of Concanavalin-A (Canavalia ensiformis) (P02866 whole entry, looked up): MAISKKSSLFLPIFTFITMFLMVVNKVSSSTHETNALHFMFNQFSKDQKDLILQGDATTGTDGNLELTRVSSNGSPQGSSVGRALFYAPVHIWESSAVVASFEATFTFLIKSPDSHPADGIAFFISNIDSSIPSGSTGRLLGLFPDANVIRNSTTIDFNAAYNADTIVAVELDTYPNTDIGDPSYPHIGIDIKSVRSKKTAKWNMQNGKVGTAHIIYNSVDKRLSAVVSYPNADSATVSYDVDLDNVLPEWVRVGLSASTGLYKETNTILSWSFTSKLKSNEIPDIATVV

[9] = compounds binding Alexa647 anti-His antibody – biochemical, small-molecule microarray, 635 nm fluorescence, artefact control for SMM control protein annotation, primary screen (AID 1128); conditions: higher = more signal;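 also: score merges feature fluorescence with signal-to-noise for each printed compound spot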
[10] = system: Human papillomavirus type 1a E7 protein (residues 1-88); assay: HPV1a E7 small-molecule binders, primary screen, biochemical, small-molecule microarray, residues 1-88, 635 nm (AID 1129); conditions: small-molecule microarray binding, fluorescence 635 nm; higher = more signal
[11] = target: Focal adhesion kinase 1 (Homo sapiens) (UniProt Q05397); assay: PTK2 protein binding on printed compound slides – biochemical, small-molecule microarray, 635/667 nm fluorescence, BSA, DTT, primary screen (AID 1130); conditions: 635 nm fluorescence, higher = more signal;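 also: composite of spot emission at 667 nm and signal to noise over triplicate slides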
Sequence of Focal adhesion kinase 1 (Homo sapiens) (Q05397 whole entry, looked up): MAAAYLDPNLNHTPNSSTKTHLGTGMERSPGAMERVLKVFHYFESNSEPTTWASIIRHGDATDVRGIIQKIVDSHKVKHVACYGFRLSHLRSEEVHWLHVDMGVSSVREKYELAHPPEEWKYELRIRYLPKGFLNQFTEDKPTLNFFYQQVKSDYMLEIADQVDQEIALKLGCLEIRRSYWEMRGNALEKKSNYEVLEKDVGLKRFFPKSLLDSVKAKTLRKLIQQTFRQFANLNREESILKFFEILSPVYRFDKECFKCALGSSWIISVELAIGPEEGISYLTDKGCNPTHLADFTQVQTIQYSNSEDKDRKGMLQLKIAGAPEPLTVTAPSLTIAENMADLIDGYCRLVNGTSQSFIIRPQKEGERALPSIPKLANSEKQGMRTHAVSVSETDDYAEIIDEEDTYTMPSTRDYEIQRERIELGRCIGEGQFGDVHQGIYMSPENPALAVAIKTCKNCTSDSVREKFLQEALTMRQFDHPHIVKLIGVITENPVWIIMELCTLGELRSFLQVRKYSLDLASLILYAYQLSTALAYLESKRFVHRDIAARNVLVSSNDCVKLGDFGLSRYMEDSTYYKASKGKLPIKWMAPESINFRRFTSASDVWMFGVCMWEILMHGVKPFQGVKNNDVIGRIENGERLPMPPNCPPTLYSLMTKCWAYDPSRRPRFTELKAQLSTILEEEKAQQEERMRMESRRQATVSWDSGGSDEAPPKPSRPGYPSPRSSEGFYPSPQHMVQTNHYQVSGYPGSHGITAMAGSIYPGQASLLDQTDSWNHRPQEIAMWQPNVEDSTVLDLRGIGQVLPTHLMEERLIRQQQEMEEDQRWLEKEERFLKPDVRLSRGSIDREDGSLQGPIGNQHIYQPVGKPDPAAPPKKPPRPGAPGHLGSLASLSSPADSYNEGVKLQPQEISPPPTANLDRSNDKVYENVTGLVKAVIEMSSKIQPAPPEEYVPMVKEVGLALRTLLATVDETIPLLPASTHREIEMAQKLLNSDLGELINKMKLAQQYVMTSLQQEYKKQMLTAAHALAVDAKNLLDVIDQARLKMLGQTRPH

[12] = system: Fibrinogen (Alexa647-labelled); assay: Alexa647-fibrinogen binding to printed small molecules – biochemical, small-molecule microarray, 635/667 nm fluorescence, artefact control for SMM control-protein annotation, profiling panel (AID 1131); conditions: fibrinogen-A647 binding fluorescence, higher = more signal;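 also: z-score merges 667 nm fluorescence with per-spot signal-to-noise over triplicate slides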
[13] = target: Follistatin (Homo sapiens) (UniProt P19883); assay: FST protein binding to printed compounds – biochemical, small-molecule microarray, 635/667 nm fluorescence, primary screen (AID 1132); conditions: 635 nm fluorescence, higher = more signal
Sequence of Follistatin (Homo sapiens) (P19883 whole entry, looked up): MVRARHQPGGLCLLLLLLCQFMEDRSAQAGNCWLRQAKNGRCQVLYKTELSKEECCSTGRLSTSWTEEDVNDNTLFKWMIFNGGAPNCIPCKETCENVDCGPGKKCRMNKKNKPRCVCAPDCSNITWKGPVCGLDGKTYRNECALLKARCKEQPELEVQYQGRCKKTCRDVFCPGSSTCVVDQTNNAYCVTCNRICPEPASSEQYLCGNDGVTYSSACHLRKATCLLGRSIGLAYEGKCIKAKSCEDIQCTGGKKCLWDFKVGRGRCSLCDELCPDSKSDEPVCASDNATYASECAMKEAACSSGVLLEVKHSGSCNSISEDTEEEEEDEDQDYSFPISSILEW

[14] = target: Fibroblast growth factor 2 (Homo sapiens) (UniProt P09038); assay: basic fibroblast growth factor binding to printed compounds – biochemical, small-molecule microarray, 635/667 nm fluorescence, primary screen (AID 1133); conditions: FGF2, fluorescence 635/667, higher = more signal
Sequence of Fibroblast growth factor 2 (Homo sapiens) (P09038 whole entry, looked up): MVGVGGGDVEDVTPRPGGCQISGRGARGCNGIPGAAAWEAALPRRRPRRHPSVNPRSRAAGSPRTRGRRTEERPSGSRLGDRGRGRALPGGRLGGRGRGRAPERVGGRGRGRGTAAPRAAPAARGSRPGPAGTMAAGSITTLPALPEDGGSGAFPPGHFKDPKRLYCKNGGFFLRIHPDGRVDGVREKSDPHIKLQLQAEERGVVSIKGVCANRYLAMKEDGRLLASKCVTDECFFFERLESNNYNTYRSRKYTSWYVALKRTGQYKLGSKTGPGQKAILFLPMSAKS

[15] = JC-1 mitochondrial potential readout, lung cancer cells – cell-based, A549, JC-1 fluorescence, basal, 24 h, 100 nL, profiling panel (AID 1138); conditions: higher = more signal;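 also: A549 lung adenocarcinoma cells under basal conditions with no added stimulus; test concentration not given here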
Lefty1 = Lefty1 protein binding to printed compounds – biochemical, small-molecule microarray, 635/667 nm fluorescence, primary screen (AID 1139); conditions: fluorescence 635/667, higher = more signal
[16] = system: wheat germ agglutinin (Triticum aestivum), Alexa647-labelled; assay: Alexa647-WGA lectin binding to printed small molecules – biochemical, small-molecule microarray, 635/667 nm fluorescence, artefact control for SMM control-protein annotation, profiling panel (AID 1140); conditions: WGA-A647 binding, 635 nm fluorescence, higher = more signal;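 also: score merges 667 nm feature emission with signal to noise over triplicate slides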
[17] = target: Luciferin 4-monooxygenase (Photinus pyralis) (UniProt P08659); assay: inhibition of purified Photinus pyralis luciferase – biochemical, luminescence, purified enzyme, 2006 set, primary screen (AID 1141); conditions: purified firefly luciferase, SteadyGlo luminescence, 30 min; higher = more signal, called active from +8 up or from −8 down;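 also: cell-free assay with purified firefly luciferase at 100 ng per well in PBS; test concentration not given here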
Sequence of Luciferin 4-monooxygenase (Photinus pyralis) (P08659 whole entry, looked up): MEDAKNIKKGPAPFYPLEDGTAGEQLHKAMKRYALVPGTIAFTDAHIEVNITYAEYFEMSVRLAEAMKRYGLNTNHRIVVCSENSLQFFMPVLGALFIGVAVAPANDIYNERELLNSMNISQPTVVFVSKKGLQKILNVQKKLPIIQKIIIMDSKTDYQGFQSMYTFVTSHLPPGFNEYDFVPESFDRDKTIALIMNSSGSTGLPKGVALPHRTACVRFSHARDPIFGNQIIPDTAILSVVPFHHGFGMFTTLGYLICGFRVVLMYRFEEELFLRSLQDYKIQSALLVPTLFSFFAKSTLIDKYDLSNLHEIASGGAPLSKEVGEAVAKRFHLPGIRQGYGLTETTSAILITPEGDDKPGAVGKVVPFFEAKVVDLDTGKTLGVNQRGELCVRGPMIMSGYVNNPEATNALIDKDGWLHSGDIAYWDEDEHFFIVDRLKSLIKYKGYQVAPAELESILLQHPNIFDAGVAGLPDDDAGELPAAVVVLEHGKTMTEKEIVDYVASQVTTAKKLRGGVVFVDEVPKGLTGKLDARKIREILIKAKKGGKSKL

SMILES	composite z-score (Albumin (Bos taurus))	composite Z-score [1]	composite z-score [2]	composite z-score [3]	composite z-score [4]	composite z-score [5]	composite z-score [6]	composite z-score (Sam68 (KHDRBS1))	composite z-score [7]	composite z-score [8]	composite z-score [9]	composite z-score [10]	composite z-score [11]	composite z-score [12]	composite z-score [13]	composite z-score [14]	z-score [15]	composite z-score (Lefty1)	composite z-score [16]	z-score [17]
COc1ccc([Si](C)(C)[C@@H]2[C@@H](CCO)O[C@]3(C(=O)N(Cc4ccccc4)c4ccc(N5CCOC5=O)cc43)[C@H]2C)cc1	0.279	0.774 (inactive)	-0.0647	-0.102	0.324	0.747	0.294	1.32	0.127	0.816	0.515	1.11	-0.0211	0.661	0.36	0.19	-0.771	0.49	0.896	0.6 (inactive)
C[C@@H]1NC(=O)[C@@H](Cc2ccccc2)NC(=O)[C@@]23C(=O)N[C@@H](Cc4ccccc4)C2[C@H](C)[C@@]2(C)O[C@H]2C3/C=C/C/C=C\CNC1=O (stereo not given in full)	0.324	-0.888 (inactive)	-0.277	-0.125	0.493	1.05	0.074	0.126	-0.153	-0.447	-0.116	-0.514	-0.0535	-0.913	0.41	-0.0086	-0.0637	0.633	-0.889	-1.03 (inactive)
COCCOC(=O)N1C(=O)[C@@]2(c3cc(C#CCNC(N)=O)ccc31)[C@H](C(N)=O)[C@H]1C(=O)O[C@H](c3ccccc3)[C@H](c3ccccc3)N1[C@@H]2c1ccccc1OCCO	0.222	-0.327 (inactive)	0.133	0.0065	0.3	1.4	0.521	1.05	0.743	1.06	0.193	0.956	0.538	0.834	1.38	1.5	-1.17	0.684	0.403	-1.07 (inactive)
Cc1ccccc1C(O)C1C=CC2C(=O)NC(=O)C2N1Nc1ccccn1 (stereo not given)	0.65	0.497 (inactive)	-0.15	-0.14	0.355	0.78	0.483	-0.805	0.102	-0.227	0.744	0.108	0.0312	0.693	-0.145	-0.227	0.0755	-0.0955	0.159	-0.792 (inactive)
Cc1ccc(NN2C(C(O)c3c(F)cccc3Cl)C=CC3C(=O)N(C4CCCCC4)C(=O)C32)cc1 (stereo not given)	0.979	0.788 (inactive)	0.102	0.174	0.489	2.38	-0.0134	1.25	-0.804	1.19	1.5	1.2	0.601	1.04	0.842	-0.413	1.19	-0.209	1.26	0.289 (inactive)
C=CC[C@H](OC(=O)Nc1ccc(SC)cc1)c1ccc(O)c2ccccc12	0.923	-0.285 (inactive)	0.152	-0.107	0.634	1.72	0.368	1.29	0.975	1.16	0.942	1.23	0.492	0.938	1.36	1.23	-1.72	1.08	0.937	-4.58 (inactive)
CCOC(=O)C[C@H]1[C@H](OC(=O)c2cc3ccccc3oc2=O)[C@@H](NC(=O)CC(C)C)c2cc(OCCCO)ccc2N1C(=O)c1ccc2ccccc2n1	0.42	-0.077 (inactive)	0.191	-0.237	0.43	1.04	0.102	1.26	0.324	0.625	0.672	0.686	0.223	0.807	1.03	1.51	-0.551	0.903	0.0235	0.425 (inactive)
C=C(/C(=C/C[C@H](OC(C)=O)c1ccc(CO)o1)c1cnc2ccccc2c1)C(C)C	0.899	0.456 (inactive)	0.245	-0.148	0.945	0.948	0.269	1.29	1.06	1.14	1.07	1.16	0.38	0.988	1.39	1.41	-0.874	1.55	1.33	-1.41 (inactive)
[N-]=[N+]=NCc1ccccc1C[C@@]1(C(N)=O)N=C(c2ccc(OCCCO)cc2)O[C@@H]1c1ccccc1	1.09	0.294 (inactive)	0.0762	0.0341	0.693	2.83	0.368	1.3	-1.38	0.341	2.4	1.03	0.572	0.67	0.367	-0.457	0.078	-0.642	1.3	-0.857 (inactive)
O=C1OCCC/C=C\[C@H]2OC34C=CCN(c5ccc6ccccc6c5)C(=O)[C@H]3N(CCO)C(=O)[C@@H]4C12 (stereo not given in full)	-1.75	0.278 (inactive)	-0.355	-0.213	0.959	-0.237	1.48	-0.359	-2.13	-1.39	-0.218	-0.637	-0.774	-2.11	-1.2	-0.634	-0.817	-1.22	1.13	0.235 (inactive)
CO[C@H]1O[C@H](CO)[C@@H](OC(=O)Nc2ccc(Br)cc2)[C@@H]2OC(=O)[C@@H](Cc3ccccc3)C/C=C/C[C@H](Cc3ccccc3)C(=O)O[C@@H]12	0.771	-1.09 (inactive)	0.11	-0.0601	0.635	1.65	0.0964	0.968	-0.173	0.516	2.43	1.16	0.619	0.442	0.313	0.397	2.5	-0.0196	0.424	-1.38 (inactive)
